Laboratory results reported in PubChem BioAssay (EPA / NIEHS).
“And” between values parts separate entries of the source, which are not always exact repeats. Equal values may be shown once. Where a structure was tested more than once in an assay, its records may differ in their call. The source made the active and inactive calls. How the source made its calls: active means hit-call score of the fitted dose curve at least 0.9, where 1 is the maximum; inactive means score below 0.9.

What follows are compounds tested on CD38, CD38 (gene 952) (assay: BSK_SAg_CD38: BioMAP Diversity Plus: SAg Assay for CD38 Biomarker Activity (AID 2283087)). Details: primary human HUVEC with PBMC; actives raise or lower the signal.
Description: BSK_SAg is a cell-based, multiplexed-readout assay that uses umbilical vein endothelium and peripheral blood mononuclear cells, a human vascular primary cell co-culture, with measurements taken at 24 hours after chemical dosing in a 96-well plate.BSK_SAg_CD38 is one of 10 assay component(s) measured or calculated from the BSK_SAg assay. It is designed to make measurements of enzyme-linked immunosorbent assay, a form of binding reporter, as detected with fluorescence intensity signals by Enzyme-linked immunosorbent assay technology.Data from the assay component BSK_SAg_CD38 was analyzed into 1 assay endpoint. This assay endpoint, BSK_SAg_CD38, was analyzed with bidirectional fitting relative to DMSO as the negative control and baseline of activity. Using a type of binding reporter, gain or loss-of-signal activity can be used to understand changes in the signaling as they relate to the gene CD38. Furthermore, this assay endpoint can be referred to as a primary readout, because this assay has produced multiple assay endpoints where this one serves a signaling function. To generalize the intended target to other relatable targets, this assay endpoint is annotated to the cytokine intended target family, where the subfamily is other cytokine.
The levels of cell surface (or secreted, indicated by the prefix "s") biomarker endpoints were measured by ELISA. Overt cytotoxicity to cells in confluent adherent cultures (all systems other than the BT system) was assessed by measuring total protein levels using sulforhodamine B (SRB) staining in parallel cultures at the time of biomarker measurements, indicated as SRB endpoints. For proliferation assays for adherent cell types, individual cell types are cultured at sub-confluence and relative cell numbers quantified by SRB staining at time points optimized for each system (48 h: 3C and CASM3C systems; 72 h: BT and HDF3CGF systems; 96 h: SAg system). SRB was performed by staining cells with 0.1% SRB after fixation with 10% TCA and reading wells at 560 nm.Viability and proliferation of PBMC (T cells) was quantified by Alamar Blue reduction for the SAg and BT systems. For PBMC viability (referred to as PBMC Cytotoxicity within the assay endpoint names), cells were plated (75,000/well in a 96-well plate) and then chemical samples added for 1 h before addition of activators, SEB and TSST-1 (20 ng/mL final concentration each). Cells were incubated for 90 h. Then, Alamar Blue (20 uL/well) (Invitrogen, Cat DAL1100) was added for 6 h, and the plates were read with a fluorescence microplate reader at 546/580 nm (excitation/emission). For PBMC proliferation, cells were plated and activated as above but incubated for only 16 h prior to addition of Alamar Blue. Plates were read after 6 h.

SMILES	outcome	AC50
OC1CCC(C2CCCCC2)CC1 (stereo not given)	inactive	
O=C(O)Cc1cc(I)c(Oc2cc(I)c(O)c(I)c2)c(I)c1		21.3 µM (active)
c1ccc2cc3c(ccc4ccccc43)cc2c1	inactive	
CC[C@H](c1ccc(O)cc1)[C@@H](CC)c1ccc(O)cc1		19.1 µM (active)
CCc1nn(C2CCCCC2)c2cc(C3(C#N)CCC(C(=O)O)CC3)ccc12 (stereo not given)		20 µM (active)
Cc1cc(CCN2CCN(c3nsc4ccccc34)CC2)cc2c1NC(=O)CC2(C)C		13.4 µM (active)
OCCC(F)(F)C(F)(F)C(F)(F)C(F)(F)C(F)(F)C(F)(F)C(F)(F)C(F)(F)F	inactive	29.1 µM (active) and 27.8 µM (active)
CCC(=C(c1ccc(O)cc1)c1ccc(OCCN(C)C)cc1)c1ccccc1		8.38 µM (active)
Cc1cc(C)c(O)c(C)c1	inactive	
c1ccc2c(c1)Cc1ccccc1-2	inactive	
CCc1ccc(CCOc2ccc(CC3SC(=O)NC3=O)cc2)nc1 (stereo not given)	inactive	
CN1CCN(c2ccccc2/C=C2\SCCN(c3ccc(Cl)c(Cl)c3)C2=O)CC1		24.1 µM (active)
OC1CCCCC1	inactive	
Cc1oc(-c2ccccc2)nc1CCOc1ccc(C[C@H](Nc2ccccc2C(=O)c2ccccc2)C(=O)O)cc1		28.6 µM (active)
CC(C)(C)CC(C)(C)c1ccc(O)c(-n2nc3ccccc3n2)c1	inactive	
CCCOC(=O)c1ccc(O)cc1	inactive	
CCCCCCCCCCCCN1CCCC1=O		31.3 µM (active)
CCCCCCCCC(=O)O	inactive	
Oc1cc2ccccc2c2ccccc12		10 µM (active)

SMILES	outcome	AC50
CC(C)(C)c1cccc(C(C)(C)C)c1O	inactive	
CC(O)CO (stereo not given)	inactive	
CCCCCCCCCCCCc1ccccc1S(=O)(=O)O	inactive	
COCC(C)OCC(C)O (stereo not given)	inactive	
Oc1cccc(O)c1	inactive	
NC(=O)N1C(=O)C(C(=O)c2cc(Cl)cs2)c2cc(F)c(Cl)cc21 (stereo not given)		24.9 µM (active)
CC[C@H](C)[C@@H](C(=O)O)n1sc2ccccc2c1=O	inactive	
CCCCCCCC(=O)O	inactive	
O=C(O)c1ccccc1C(c1ccc(O)cc1)c1ccc(O)cc1	inactive	
CCOC(=O)CC(O)(CC(=O)OCC)C(=O)OCC	inactive	
COc1ccc([N+](=O)[O-])cc1N	inactive	
C#C[C@]1(O)CC[C@H]2[C@@H]3CCC4=CC(=O)CC[C@@H]4[C@H]3CC[C@@]21C		7.1 µM (active)
CCCCCCCCCCCCCC[N+](C)(C)C		3.24 µM (active)
Nc1cccc2c(N)cccc12	inactive	
O=[N+]([O-])c1ccc(O)cc1	inactive	
O=C(OCCOCCOC(=O)c1ccccc1)c1ccccc1	inactive	
COC(=O)CCCCC(=O)OC	inactive	
NC(=O)N(O)[C@@H]1C=C[C@H](Oc2cccc(Oc3ccc(F)cc3)c2)C1		26.3 µM (active)
OCCC(F)(F)C(F)(F)C(F)(F)C(F)(F)C(F)(F)C(F)(F)F	inactive	50.4 µM (active)
